PubChem BioAssay (Tox21)
“And” between values parts separate entries of the source, which are not always exact repeats. Equal values may be shown once. Results filed as inconclusive are left out. Where a call stands in place of a potency, no number is given. The source made the active and inactive calls. Calls follow the shape of the dose curve; as a rule, active = well fitted cell-killing curve with a large enough effect in the repeat runs; inconclusive = weak or mixed curves, or effect the other way; inactive = flat fitted curve, though single readings scatter.

Test: cAMP Responsive Elements (CRE) small molecule antagonists, cell-based qHTS assay: qHTS cell viability counter screen (AID 2060913); also: nearly all actives have a fitted effect of over 40% in size
Conditions: CRE-bla HEK293T viability, CellTiter-Glo luminescence, 5 h; series mostly up to 92.4 µM
Procedure, shortened: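 CRE-bla HEK293T cells were seeded in assay medium with 10% dialyzed FBS, incubated 18 hrs at 37 C, then exposed to compounds plus 0.25 uM final NKH477 for 3 hrs. Viability was read by CellTiter-Glo luminescence after 30 min, in the same wells.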
Potency is read from the fitted curve at half-maximal effect.

SMILES	Potency
c1ccc(-c2ccccn2)nc1	inactive
CCCCCCCCCCCCCCCC	inactive
Cc1c(Cl)c(=O)oc2cc(O)ccc12	inactive
O=C(O)CCc1nc(-c2ccccc2)c(-c2ccccc2)o1	inactive
Cc1ccccc1S	inactive
CCCCCCOC(=O)CCCCCCCC(=O)OCCCCCC	inactive
[Cl][Sc]([Cl])[Cl]	inactive
C=CC(C)(C)C	inactive
COc1cc2c(cc1OC)C(C(C(=O)N(CCc1ccc(OC)c(OC)c1OC)CCc1ccc(OC)c(OC)c1OC)c1ccccc1)=NCC2 (stereo not given)	inactive
COC(=O)c1ccc(NC(C)=O)cc1OC	inactive
CC1(C)C(C=C(Cl)Cl)C1C(=O)OCc1cccc(Oc2ccccc2)c1 (stereo not given)	inactive
CNCCS(=O)(=O)O	inactive
CC[C@H](NC(C)C)[C@H](O)c1ccc(O)c2[nH]c(=O)ccc12	inactive
CCOC(=O)c1ccc(N)cc1	inactive
O=C(O)[C@@H](O)[C@H](O)[C@H](O)[C@@H](O)C(=O)O	inactive
CC(C)(O)C(=O)c1ccccc1	inactive
CCCCCC(C)N (stereo not given)	inactive
OCCOCCOCCO	inactive
CC(=O)NCCCS(=O)(=O)O	inactive
Cc1cc2cc3c(C)cc(=O)oc3c(C)c2o1	inactive

SMILES	Potency
C=CCOCC(O)CS(=O)(=O)O (stereo not given)	inactive
Cc1cnccn1	inactive
COc1ccc(NS(=O)(=O)c2ccc(N)cc2)nn1	inactive
NCCCC[C@H](N[C@@H](CCc1ccccc1)C(=O)O)C(=O)N1CCC[C@H]1C(=O)O	inactive
O=C1OC(=O)c2c(Cl)c(Cl)c(Cl)c(Cl)c21	inactive
Cc1cc2nc3c(=O)[nH]c(=O)nc-3n(C[C@H](O)[C@H](O)[C@H](O)CO)c2cc1C	inactive
COC(=O)Nc1nc2ccc(C(=O)c3cccs3)cc2[nH]1	inactive
CC(C)C(=O)OCc1ccccc1	inactive
CC(C)=CCCC(C)O (stereo not given)	inactive
CCCCOCC	inactive
CCCCCCCC(=O)OC	inactive
CC(C(=O)O)c1ccc(/C=C2\CCCCC2=O)cc1 (stereo not given)	inactive
c1cnccn1	inactive
NCCS	inactive
Nc1ccc(F)c([N+](=O)[O-])c1	inactive
C[C@]12CCC(=O)C=C1C=C[C@@H]1[C@@H]2CC[C@@]2(C)[C@H]1CC[C@@]21CCC(=O)O1	inactive
c1cc(N(CC2CO2)CC2CO2)ccc1OCC1CO1 (stereo not given)	inactive
O=C1Nc2ccc([N+](=O)[O-])cc2C1=O	inactive
CCC(=O)c1ccc2c(c1)N(CCCN(C)C)c1ccccc1S2	inactive
CCCCCCCCCCCCCC[P+](CCCC)(CCCC)CCCC	60.8 µM (active) and 28.5 µM (active)

Test: cAMP Responsive Elements (CRE) small molecule agonists, cell-based qHTS assay: qHTS cell viability counter screen (AID 2060914);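 also: viability read after 3 h of compound exposure; nearly all actives have a fitted effect of over 50% in size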
Conditions: CRE-bla HEK293T viability, CellTiter-Glo luminescence, 5 h; series mostly up to 92.4 µM
Procedure, shortened: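 CRE-bla HEK 293T cells, plated 18 h at 37 °C, were exposed to compounds for 3 h at 37 °C/5% CO2. Viability was then measured in the same wells by CellTiter-Glo luminescence after 30 min at room temperature.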

SMILES	Potency
c1ccc(-c2ccccn2)nc1	inactive
CCCCCCCCCCCCCCCC	inactive
Cc1c(Cl)c(=O)oc2cc(O)ccc12	inactive
O=C(O)CCc1nc(-c2ccccc2)c(-c2ccccc2)o1	inactive
Cc1ccccc1S	inactive
CCCCCCOC(=O)CCCCCCCC(=O)OCCCCCC	inactive
[Cl][Sc]([Cl])[Cl]	inactive
C=CC(C)(C)C	inactive
COc1cc2c(cc1OC)C(C(C(=O)N(CCc1ccc(OC)c(OC)c1OC)CCc1ccc(OC)c(OC)c1OC)c1ccccc1)=NCC2 (stereo not given)	inactive
COC(=O)c1ccc(NC(C)=O)cc1OC	inactive
CC1(C)C(C=C(Cl)Cl)C1C(=O)OCc1cccc(Oc2ccccc2)c1 (stereo not given)	inactive
CNCCS(=O)(=O)O	inactive
CC[C@H](NC(C)C)[C@H](O)c1ccc(O)c2[nH]c(=O)ccc12	inactive
CCOC(=O)c1ccc(N)cc1	inactive
O=C(O)[C@@H](O)[C@H](O)[C@H](O)[C@@H](O)C(=O)O	inactive
CC(C)(O)C(=O)c1ccccc1	inactive
CCCCCC(C)N (stereo not given)	inactive
OCCOCCOCCO	inactive
CC(=O)NCCCS(=O)(=O)O	inactive
Cc1cc2cc3c(C)cc(=O)oc3c(C)c2o1	inactive

SMILES	Potency
C=CCOCC(O)CS(=O)(=O)O (stereo not given)	inactive
Cc1cnccn1	inactive
COc1ccc(NS(=O)(=O)c2ccc(N)cc2)nn1	inactive
NCCCC[C@H](N[C@@H](CCc1ccccc1)C(=O)O)C(=O)N1CCC[C@H]1C(=O)O	inactive
O=C1OC(=O)c2c(Cl)c(Cl)c(Cl)c(Cl)c21	inactive
Cc1cc2nc3c(=O)[nH]c(=O)nc-3n(C[C@H](O)[C@H](O)[C@H](O)CO)c2cc1C	inactive
COC(=O)Nc1nc2ccc(C(=O)c3cccs3)cc2[nH]1	inactive
CC(C)C(=O)OCc1ccccc1	inactive
CC(C)=CCCC(C)O (stereo not given)	inactive
CCCCOCC	inactive
CCCCCCCC(=O)OC	inactive
CC(C(=O)O)c1ccc(/C=C2\CCCCC2=O)cc1 (stereo not given)	inactive
c1cnccn1	inactive
NCCS	inactive
Nc1ccc(F)c([N+](=O)[O-])c1	inactive
C[C@]12CCC(=O)C=C1C=C[C@@H]1[C@@H]2CC[C@@]2(C)[C@H]1CC[C@@]21CCC(=O)O1	inactive
c1cc(N(CC2CO2)CC2CO2)ccc1OCC1CO1 (stereo not given)	inactive
O=C1Nc2ccc([N+](=O)[O-])cc2C1=O	inactive
CCC(=O)c1ccc2c(c1)N(CCCN(C)C)c1ccccc1S2	inactive
CCCCCCCCCCCCCC[P+](CCCC)(CCCC)CCCC	60.8 µM (active) and 61.1 µM (active)
